Test results from PubChem BioAssay (NCATS).
Results filed as inconclusive are left out. The source made the active and inactive calls. Unless noted, the call rests on the fitted dose curve; in most records, active means well fitted curve in the direction sought with a large enough effect; inconclusive means small, poorly fitted or top-dose-only effect, or another doubt; inactive means no such curve, though single readings can be large; an effect the other way counts as inactive or inconclusive.

Experiments:
[1] = AP1 Signaling Pathway (AID 357; active means well fitted curve in either direction with a large enough effect, not every such curve was filed as active;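 further: ME-180 reporter cells stimulated with EGF at its EC50 level; on the % scale 0 is the no-effect control and ±100 the full control effect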); conditions: ME-180 AP-1-bla reporter, EGF-induced, beta-lactamase ratio, 5 h; at 7.69 µM (top of the series) unless noted
Procedure, shortened: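 First, ME-180 AP-1-bla cells were cultured overnight at 37 °C in low-serum Opti-MEM. Next, titrated compounds with EC50 EGF were incubated 5 hours. Finally, CCF4 was added for 2.5 hours and the 460/530 nm ratio recorded.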

[2] = biological target: Cytochrome P450 1A2 (Homo sapiens) (UniProt P05177); assay: p450-cyp1a2 (AID 410; calls by dose curve; further: potency means the concentration at half of the fitted maximal effect)
Procedure, shortened: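 Luminescent readout of luciferin formed from Luciferin-ME by human CYP1A2; data normalized against complete inhibition by 57 uM furafylline. Enzyme 20nM, substrate 100uM at Km, 100mM KPO4 buffer, 60 min reaction at room temperature.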

[3] = NFAT Signaling Pathway (AID 444; active means well fitted curve in either direction with a large enough effect, not every such curve was filed as active;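 further: carbachol stimulus at about its EC50 of 1 µM final; on the % scale 0 is the no-effect control and ±100 the full control effect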); conditions: Jurkat NFAT-bla M1, carbachol, beta-lactamase ratio, 5 h; at 7.69 µM (top of the series) unless noted
Procedure, shortened: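 Read-out: CCF4 FRET ratio (460 nm/530 nm) after 1 h RT dye loading, used for %activity and AC50 from titration series. Cells: Jurkat NFAT-β-lactamase/M1 line, treated with compound plus 1 uM carbachol for 5 h, 37 °C.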

[4] = Stat Signaling Pathway (AID 446; active means well fitted curve in either direction with a large enough effect, not every such curve was filed as active;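 further: ME-180 cervical cancer cells given 40 pM IL-6 alongside compound; SIE-controlled beta-lactamase reporter measured as 460/530 nm FRET emission ratio; on the % scale 0 is the no-effect control and ±100 the full control effect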); conditions: ME-180 SIE beta-lactamase reporter, IL-6 stimulated, 5 h; at 7.69 µM (top of the series) unless noted
Procedure, shortened: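 Screening format detects activators and inhibitors alike: ME-180 SIE-bla cells stimulated at 40 pM IL-6 for 5 hrs with compound, then dual-emission beta-lactamase read at 405 nm excitation.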

[5] = biological target: Glucocorticoid receptor (Homo sapiens) (UniProt P04150); assay: GR-GFP Redistribution (AID 450;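 active means compounds whose dose series gives a full or clear partial fitted curve of increased nuclear translocation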; further: potency means the concentration at half of the fitted maximal effect); conditions: U2OS GR-GFP nuclear translocation, laser cytometry, 2 h
[6] = biological target: Glucocorticoid receptor (Homo sapiens) (UniProt P04150); assay: GR-EFC Redistribution (AID 451; calls by dose curve; further: potency means the concentration at half of the fitted maximal effect); conditions: CHO-K1 GR-EFC translocation, beta-gal luminescence, 2 h
Procedure, shortened: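 Translocation of GR-ED fusion to nuclear EA restores b-gal, read by luminescence after 1 h room-temperature detection. Engineered CHO-K1 biosensor cells, 1,000/well, exposed 2 h at 37 C to titrations up to 46 uM final.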

[7] = biological target: Mitogen-activated protein kinase 10 (Mus musculus) (UniProt Q61831); assay: JNK3 AlphaScreen Assay (AID 530; active means well fitted curve in either direction with a large enough effect, not every such curve was filed as active;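 further: kinase came from lysate of stimulated human HepG2 cells; signal reports phosphorylation of biotinylated GST-cJun 1-79 at Ser73 with 10 µM ATP; on the % scale 0 is the no-effect control and ±100 the full control effect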)
Procedure, shortened: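 Compound titrations were preincubated 15 minutes at room temperature with substrate, antibody and pre-activated JNK3-containing HepG2 lysate. Reactions were started with 10 uM ATP and stopped with EDTA-containing bead buffer for AlphaScreen detection.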

[8] = biological target: 3',5'-cyclic-AMP phosphodiesterase 4B (Homo sapiens) (UniProt Q07343); assay: qHTS Assay for Inhibitors of PDE-IV (AID 607; active means well fitted activation curve with a large enough effect in the main read-out, with a control signal flat, not every such curve was filed as active; further: % of control where 0% means no effect)
Procedure, shortened: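 The readout is membrane depolarisation from a cAMP-sensing CNG channel, detected with a potential dye at ex 535/em 590. Cells were HEK293-derived (endogenous PDE-IV) at 1000 cells/well, titrated up to 22.9 uM final.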

[9] = biological target: Cytochrome P450 3A4 (Homo sapiens) (UniProt P08684); assay: qHTS Assay for Inhibitors and Substrates of Cytochrome P450 3A4 (AID 884); further: nearly all actives have a fitted effect of over 50% in size; further: potency means the concentration at half of the fitted maximal effect
Procedure, shortened: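 20 nM human CYP3A4 with 25 uM Luciferin-PPXE (at KM) in 200 mM KPO4, preincubated 10 min with compound; NADPH regeneration started a 60 min RT reaction. Luciferin detected by luminescence, normalized to 57 uM ketoconazole as full inhibition.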

[10] = biological target: Cytochrome P450 3A4 (Homo sapiens) (UniProt P08684); assay: qHTS Assay for Activators of Cytochrome P450 3A4 (AID 885); further: nearly all actives have a fitted effect of over 65% in size
Procedure, shortened: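 Steps: enzyme/substrate mix dispensed; compound added, 10 min RT; NADPH regeneration solution added, 60 min RT; luciferin detection buffer stops reaction; 20 min later luminescence measured.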

[11] = Confirmation and Secondary Assay for Modulators of Hemoglobin Beta Chain Splicing at IVS2 705 locus (AID 930);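 further: HeLa cells stably expressing the EGFP-705 splicing reporter; GFP fluorescence per well restored by corrected splicing of the IVS2-705 intron in EGFP; % of control where 0% means no effect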
Procedure, shortened: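 Assay measures total GFP intensity per well in HeLa EGFP-705 cells after 2 days with compound; mis-splicing normally truncates EGFP, so fluorescence indicates corrected splicing.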

[12] = qHTS Assay for Lipid Storage Modulators (AID 1519; calls by dose curve); conditions: Drosophila S3 cells, BODIPY lipid droplet/cell ratio, laser cytometry, cells loaded with oleic acid; for activity change, negative = inhibition: at 57.5 µM (top of the series)
Procedure, shortened: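 Cells seeded at 5,000 per well were treated with compounds over a concentration series and loaded with oleic acid (400 uM, as added). Lipid droplet fluorescence (488 nm excitation, 500-530 nm channel) was read by laser-scanning cytometry and normalized to 20 uM Triacsin C.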

[13] = biological target: Ubiquitin carboxyl-terminal hydrolase 1 (Homo sapiens) (UniProt O94782); assay: Inhibitors of USP1/UAF1: Pilot qHTS (AID 504865);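 further: rhodamine fluorescence freed from ubiquitin-rhodamine substrate followed over time; top concentration of the series differs between compounds; on the % scale 0 is the no-effect control and ±100 the full control effect; nearly all actives have a fitted effect of over 35% in size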
Procedure, shortened: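 Enzyme-free wells gave the negative control, while test wells held 1nM USP1/UAF1 preincubated with compound for 15 min at room temperature. Ub-Rho at 150nM final started the reaction, and fluorescence at 480/540 nm was recorded kinetically.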

[14] = Primary qHTS for small molecule stabilizers of the endoplasmic reticulum resident proteome: Secreted ER Calcium Modulated Protein (SERCaMP) assay (AID 1508630); further: on the % scale 0 is the no-effect control and ±100 the full control effect
Procedure, shortened: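 GLuc-SERCaMP-expressing SH-SY5Y cells, pretreated 16 h with compound, are challenged with thapsigargin to empty ER calcium stores; after 4 h, coelenterazine is added directly to the medium and luminescence is imaged.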

[15] = biological target: Lysosomal acid glucosylceramidase (Homo sapiens) (UniProt P04062); assay: Glucocerebrosidase-p2 (AID 348; in the data active means potency below about 10 µM; further: potency means the concentration at half of the fitted maximal effect); conditions: purified GBA, blue fluorogenic substrate, 40 min
Procedure, shortened: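 Compounds titrated from 0.6 nM upwards against 0.2 nM enzyme in pH 5.9 citric acid/KH2PO4, taurocholate, tween-20; blue fluorogenic substrate 80 uM, 40 min room temperature, stopped and read Ex 365/Em 440 for AC50.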

[16] = Confirmation and Secondary Assay for Modulators of Hemoglobin Beta Chain Splicing at IVS2 654 locus (AID 910);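 further: HeLa cells stably carrying EGFP split by mutant beta-globin IVS2-654 intron; per-well total GFP intensity by laser scanning cytometry after 2-day treatment; % of control where 0% means no effect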
Procedure, shortened: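 Readout: per-well total peak green fluorescence (488 nm ex, 500–520 nm em) from objects 5–250 µm, reflecting correct splicing of an EGFP-654 reporter. Compounds were applied for 2 days at 37 °C to overnight-plated HeLa EGFP-654 cells; controls were DMSO and 500 nM IVS2-654 PNA.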

[17] = biological target: Cytochrome P450 2C19 (Homo sapiens) (UniProt P33261); assay: qHTS Assay for Inhibitors and Substrates of Cytochrome P450 2C19 (AID 899); further: potency means the concentration at half of the fitted maximal effect; nearly all actives have a fitted effect of over 60% in size
Procedure, shortened: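 Reactions contain 5nM enzyme, 10uM Luciferin-H EGE (KM) and 50mM KPO4; compound preincubates 10 min at 37C, NADPH regeneration starts turnover for 60 min. Luminescence after detection reagent gives activity.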

[18] = qHTS Assay for Identification of Small Molecule Agonists for Hypoxia Response Element Signaling Pathway (AID 914; active means well fitted activation curve with a large enough effect in the signal ratio, with a control signal flat, not every such curve was filed as active; the % refers to the signal ratio; further: potency means the concentration at half of the fitted maximal effect); conditions: ME-180 (cervical carcinoma) HRE-bla reporter, beta-lactamase ratio, CoCl2, 17 h; activation: stronger effect = higher value
Procedure, shortened: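 Compounds in a titration series were added to ME-180 reporter cells alongside an EC50 level of CoCl2. After 17 hours, beta-lactamase activity was read as the 460nm/530nm emission ratio of CCF4, giving AC50 values.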

[19] = measured here: cell count channel max response
[20] = measured here: lipid channel max response

Sequence of Lysosomal acid glucosylceramidase (Homo sapiens) (P04062 whole entry, looked up): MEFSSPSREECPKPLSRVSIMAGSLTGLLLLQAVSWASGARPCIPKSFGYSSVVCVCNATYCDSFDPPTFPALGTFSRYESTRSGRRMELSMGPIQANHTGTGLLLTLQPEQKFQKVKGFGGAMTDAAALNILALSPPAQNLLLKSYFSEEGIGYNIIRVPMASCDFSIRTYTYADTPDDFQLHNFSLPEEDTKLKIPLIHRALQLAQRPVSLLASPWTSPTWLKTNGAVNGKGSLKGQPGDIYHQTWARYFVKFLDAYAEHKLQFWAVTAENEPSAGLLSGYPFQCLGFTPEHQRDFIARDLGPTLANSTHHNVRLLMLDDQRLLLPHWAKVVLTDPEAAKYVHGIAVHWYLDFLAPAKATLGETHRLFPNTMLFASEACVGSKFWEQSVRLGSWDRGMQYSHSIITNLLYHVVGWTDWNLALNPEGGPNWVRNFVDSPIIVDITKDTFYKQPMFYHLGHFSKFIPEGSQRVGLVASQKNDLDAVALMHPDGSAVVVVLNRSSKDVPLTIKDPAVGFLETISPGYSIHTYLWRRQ
Sequence of Cytochrome P450 3A4 (Homo sapiens) (P08684 whole entry, looked up): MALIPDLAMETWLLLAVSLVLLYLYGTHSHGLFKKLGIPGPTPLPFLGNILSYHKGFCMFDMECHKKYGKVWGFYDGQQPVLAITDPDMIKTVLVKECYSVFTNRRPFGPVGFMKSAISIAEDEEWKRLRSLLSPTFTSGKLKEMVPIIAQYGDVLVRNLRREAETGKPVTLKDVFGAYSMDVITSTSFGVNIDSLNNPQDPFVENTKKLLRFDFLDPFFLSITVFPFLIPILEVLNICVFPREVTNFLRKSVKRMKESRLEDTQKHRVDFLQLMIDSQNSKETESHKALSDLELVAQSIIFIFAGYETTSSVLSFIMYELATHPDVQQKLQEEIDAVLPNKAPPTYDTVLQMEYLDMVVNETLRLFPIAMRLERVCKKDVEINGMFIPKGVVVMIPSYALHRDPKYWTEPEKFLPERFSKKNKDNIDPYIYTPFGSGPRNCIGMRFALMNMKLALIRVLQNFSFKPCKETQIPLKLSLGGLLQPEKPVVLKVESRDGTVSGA
Sequence of Ubiquitin carboxyl-terminal hydrolase 1 (Homo sapiens) (O94782 whole entry, looked up): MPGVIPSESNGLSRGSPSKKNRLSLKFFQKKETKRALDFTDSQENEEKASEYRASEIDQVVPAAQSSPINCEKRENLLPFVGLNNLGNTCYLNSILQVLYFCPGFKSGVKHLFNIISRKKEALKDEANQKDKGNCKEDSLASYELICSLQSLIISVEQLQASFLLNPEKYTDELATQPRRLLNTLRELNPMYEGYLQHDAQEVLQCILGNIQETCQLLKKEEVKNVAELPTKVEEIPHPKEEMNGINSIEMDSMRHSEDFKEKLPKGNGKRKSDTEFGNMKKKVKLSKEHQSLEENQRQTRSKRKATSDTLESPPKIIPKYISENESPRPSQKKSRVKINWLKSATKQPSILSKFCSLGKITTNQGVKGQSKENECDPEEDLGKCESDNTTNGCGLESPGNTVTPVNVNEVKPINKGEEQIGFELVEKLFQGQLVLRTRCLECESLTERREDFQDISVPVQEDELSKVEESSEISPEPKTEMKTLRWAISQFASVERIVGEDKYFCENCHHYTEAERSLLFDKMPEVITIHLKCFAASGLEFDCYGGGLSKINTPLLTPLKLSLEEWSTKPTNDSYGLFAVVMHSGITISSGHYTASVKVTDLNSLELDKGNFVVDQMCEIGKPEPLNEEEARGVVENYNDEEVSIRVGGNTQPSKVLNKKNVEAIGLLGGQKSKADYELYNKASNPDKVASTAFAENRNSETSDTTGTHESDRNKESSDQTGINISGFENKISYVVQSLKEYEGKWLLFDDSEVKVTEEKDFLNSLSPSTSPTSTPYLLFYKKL
Sequence of Cytochrome P450 1A2 (Homo sapiens) (P05177 whole entry, looked up): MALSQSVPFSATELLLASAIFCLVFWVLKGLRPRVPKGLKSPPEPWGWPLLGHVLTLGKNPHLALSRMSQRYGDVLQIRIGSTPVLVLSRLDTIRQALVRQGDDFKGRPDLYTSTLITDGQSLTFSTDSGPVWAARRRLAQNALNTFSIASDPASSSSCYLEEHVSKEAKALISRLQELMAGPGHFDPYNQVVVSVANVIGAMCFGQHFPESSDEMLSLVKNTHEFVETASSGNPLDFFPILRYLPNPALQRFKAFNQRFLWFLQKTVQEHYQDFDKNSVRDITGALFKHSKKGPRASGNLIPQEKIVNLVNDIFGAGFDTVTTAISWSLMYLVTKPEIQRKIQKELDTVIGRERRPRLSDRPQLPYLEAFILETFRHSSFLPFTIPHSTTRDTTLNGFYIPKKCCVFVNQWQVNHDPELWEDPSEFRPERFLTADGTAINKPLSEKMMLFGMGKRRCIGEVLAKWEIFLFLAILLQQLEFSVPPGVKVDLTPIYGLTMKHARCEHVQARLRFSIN
Sequence of 3',5'-cyclic-AMP phosphodiesterase 4B (Homo sapiens) (Q07343 whole entry, looked up): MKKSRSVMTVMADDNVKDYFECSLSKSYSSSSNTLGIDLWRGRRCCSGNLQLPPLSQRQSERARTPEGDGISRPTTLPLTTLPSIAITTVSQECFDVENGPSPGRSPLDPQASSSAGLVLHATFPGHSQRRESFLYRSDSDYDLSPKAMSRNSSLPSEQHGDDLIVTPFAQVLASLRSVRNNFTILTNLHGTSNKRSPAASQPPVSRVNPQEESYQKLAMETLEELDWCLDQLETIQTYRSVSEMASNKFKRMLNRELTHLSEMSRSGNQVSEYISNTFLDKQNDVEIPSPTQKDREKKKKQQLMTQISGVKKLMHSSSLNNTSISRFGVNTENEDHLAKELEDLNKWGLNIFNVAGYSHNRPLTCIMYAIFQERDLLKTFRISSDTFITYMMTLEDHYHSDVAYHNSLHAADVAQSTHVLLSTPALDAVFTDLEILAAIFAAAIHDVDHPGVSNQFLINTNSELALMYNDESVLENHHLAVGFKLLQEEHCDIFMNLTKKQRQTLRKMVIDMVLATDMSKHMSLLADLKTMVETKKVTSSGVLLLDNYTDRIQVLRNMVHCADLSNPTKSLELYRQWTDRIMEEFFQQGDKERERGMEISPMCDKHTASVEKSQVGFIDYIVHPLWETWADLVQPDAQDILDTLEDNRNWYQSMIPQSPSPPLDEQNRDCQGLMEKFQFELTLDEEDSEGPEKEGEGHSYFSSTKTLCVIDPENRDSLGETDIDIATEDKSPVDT
Sequence of Glucocorticoid receptor (Homo sapiens) (P04150 whole entry, looked up, the tested form may be a part): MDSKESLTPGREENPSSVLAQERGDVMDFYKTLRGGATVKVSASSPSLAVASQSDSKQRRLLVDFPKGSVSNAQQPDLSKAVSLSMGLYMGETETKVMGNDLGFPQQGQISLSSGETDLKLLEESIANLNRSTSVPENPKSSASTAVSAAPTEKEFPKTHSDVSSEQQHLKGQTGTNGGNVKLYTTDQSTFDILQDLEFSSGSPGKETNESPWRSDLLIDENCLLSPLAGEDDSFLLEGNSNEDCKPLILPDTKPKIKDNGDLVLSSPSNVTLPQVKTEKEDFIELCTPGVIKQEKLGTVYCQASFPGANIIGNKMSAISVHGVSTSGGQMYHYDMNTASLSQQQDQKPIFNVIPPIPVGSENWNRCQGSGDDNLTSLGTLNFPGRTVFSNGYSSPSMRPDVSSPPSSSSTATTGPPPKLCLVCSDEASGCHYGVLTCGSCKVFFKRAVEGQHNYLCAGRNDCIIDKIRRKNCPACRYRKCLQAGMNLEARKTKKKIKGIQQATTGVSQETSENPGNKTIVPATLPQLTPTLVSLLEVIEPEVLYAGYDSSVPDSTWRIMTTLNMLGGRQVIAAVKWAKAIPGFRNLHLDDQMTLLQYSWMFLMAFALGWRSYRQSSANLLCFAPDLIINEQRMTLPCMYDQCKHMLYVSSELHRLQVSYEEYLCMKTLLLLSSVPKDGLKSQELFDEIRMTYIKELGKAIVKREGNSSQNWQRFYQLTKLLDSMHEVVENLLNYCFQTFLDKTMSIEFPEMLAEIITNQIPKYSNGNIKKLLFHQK
Sequence of Cytochrome P450 2C19 (Homo sapiens) (P33261 whole entry, looked up): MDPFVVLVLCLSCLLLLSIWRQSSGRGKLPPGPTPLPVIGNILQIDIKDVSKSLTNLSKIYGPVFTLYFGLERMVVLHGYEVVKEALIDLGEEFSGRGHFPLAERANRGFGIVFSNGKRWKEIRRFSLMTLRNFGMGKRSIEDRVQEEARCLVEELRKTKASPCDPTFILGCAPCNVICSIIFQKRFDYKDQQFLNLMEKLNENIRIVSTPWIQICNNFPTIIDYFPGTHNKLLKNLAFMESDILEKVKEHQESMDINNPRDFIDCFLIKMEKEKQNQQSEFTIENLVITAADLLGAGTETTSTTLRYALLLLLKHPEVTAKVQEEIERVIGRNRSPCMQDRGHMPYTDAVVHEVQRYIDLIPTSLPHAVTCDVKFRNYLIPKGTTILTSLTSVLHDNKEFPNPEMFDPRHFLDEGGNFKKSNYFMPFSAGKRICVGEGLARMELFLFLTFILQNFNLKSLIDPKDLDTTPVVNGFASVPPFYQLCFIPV

CN(C)C(=O)c1ccc(-c2cncnc2NCc2cccs2)cc1
27.8%: max response [12, 20]
active: Potency [2] 20 µM | Potency [9] 3.16 µM
22.2%: max response [12, 19]
inactive: activity change, negative = inhibition [1] 8.21% | activity change, negative = inhibition [3] 6.04% | activity, negative = inhibition [4] 17.8% | Potency [5] > 46 µM | Potency [6] > 46 µM | Potency [7] | Potency [8] | Potency [10] | outcome [11] | activity change, negative = inhibition [12] 6.52% | Potency [13] | outcome [14]

CC(=O)N1CCC2(CC1)CN(Cc1ccc(C#N)cc1)C2
inactive: Potency [15] > 11.4 µM | activity change, negative = inhibition [3] 0.883% | Potency [6] > 46 µM | Potency [7] | Potency [8] | activity change, negative = inhibition [12] -1.35% | outcome [14]
-0.767%: max response [12, 19]
-0.217%: max response [12, 20]

Cc1cnc(CNc2ncncc2-c2ccccc2CN(C)C)cn1
0.168%: max response [12, 20]
inactive: Potency [15] > 11.4 µM | activity, negative = inhibition [4] 17.1% | Potency [5] > 46 µM | Potency [6] > 46 µM | Potency [7] | Potency [8] | Potency [10] | outcome [11] | activity change, negative = inhibition [12] -8.48% | Potency [13] | outcome [14]
4.47%: max response [12, 19]
active: Potency [2] 12.6 µM

O=C(c1cccc(F)c1)N1CCC2(CC1)CCN(c1ccncc1)CC2
-17.2%: max response [12, 19]
inactive: Potency [15] > 11.4 µM | activity, negative = inhibition [4] 24% | Potency [6] > 46 µM | Potency [7] | Potency [9] | activity change, negative = inhibition [12] -0.521% | outcome [14]
-16.4%: max response [12, 20]

N#Cc1cccc(-c2ccc3ncnc(NCc4cccnc4)c3c2)c1
12%: max response [12, 19]
inactive: Potency [15] > 11.4 µM | activity change, negative = inhibition [3] 21.6% | activity, negative = inhibition [4] -12.3% | Potency [5] > 46 µM | Potency [6] > 46 µM | Potency [7] | Potency [8] | Potency [16] | outcome [11] | activity change, negative = inhibition [12] 7.68% | outcome [14]
20.4%: max response [12, 20]

Cc1noc(C)c1-c1ccc2ncnc(N(C)Cc3ccco3)c2c1
23.8%: max response [12, 19]
active: Potency [2] 2.51 µM | Potency [17] 5.01 µM | Potency [18] 1.58 µM
inactive: Potency [15] > 11.4 µM | Potency [5] > 46 µM | Potency [6] > 46 µM | Potency [7] | Potency [10] | activity change, negative = inhibition [12] 2.4% | Potency [13] | outcome [14]
25.4%: max response [12, 20]
